# Results taken from ChEMBL document CHEMBL1157539, “Thousands of chemical starting points for antimalarial lead identification” (Nature, 2010).
# Tests used:
# Type in all cases: functional
# [1] = system: Plasmodium falciparum; assay: GSK_TCMDC: Inhibition of Plasmodium falciparum 3D7 in whole red blood cells, using parasite LDH activity as an index of growth. Test compounds present at 2uM
# [2] = system: Plasmodium falciparum; assay: GSK_TCMDC: Inhibition of Plasmodium falciparum Dd2 in whole red blood cells, using parasite LDH activity as an index of growth. Test compounds present at 2uM
# [3] = system: HepG2; assay: GSK_TCMDC: Percent inhibition of human HepG2 cell line. Test compounds present at 10uM.
Structure (SMILES),Inhibition [1],Inhibition [2],Inhibition [3]
Brc1cccc(Nc2nccc(Nc3ccc(Oc4ccccc4)cc3)n2)c1.Cl,89%,5%,0%
CNCc1ccc2nc(-c3coc(Cc4cc(Cl)ccc4OCC(C)C)n3)[nH]c2c1.Cl,100%,95%,34%
CCCOc1cc(NC(=O)Nc2ccnc3ccccc23)cc(OCCC)c1.Cl,100%,98%,6%
O=C(Nc1ccc(Cl)cc1)Nc1ccc(Cn2ncc(N3CCCNCC3)c(Cl)c2=O)cc1.O=C(O)C(F)(F)F,85%,11%,49%
CN1CCN(Cc2ccc(-c3ccc4c(Nc5ccc(Cl)cc5F)ccnc4c3)o2)CC1,100%,100%,47%
O=C(Nc1ccc(Cl)c(C(F)(F)F)c1)NC1CCN(CCCCCNC(=O)C2CC2c2ccc(Cl)c(Cl)c2)CC1 (stereo not given),100%,41%,79%
Cc1cccc(S(=O)(=O)Nc2cccc(CCN3CCC(N4CCCCC4)CC3)c2)c1,87%,13%,15%
O=C(NC1CCN(CCN2CCC(c3c[nH]c4ccccc34)CC2)CC1)c1ccc(-c2ccc(C(F)(F)F)cc2)cc1,99%,100%,100%
Cc1cc(N)c2cc(NC(=O)/C=C/c3ccccc3)ccc2n1,100%,68%,20%
CC(C)Cn1c2ccccc2c2nc3nc(N)nc(N)c3nc21,93%,0%,36%
CCCC1N=C(N)N=C(N)N1c1ccc(Cl)cc1.Cl (stereo not given),96%,0%,14%
CN(C)c1ccc(C=Cc2ccc3ccccc3n2)c(Cl)c1,94%,95%,59%
Cc1nc(Nc2ccc(C)c(Cl)c2)c2c(C)noc2n1,94%,72%,0%
COc1ccc2nccc([C@@H](O)CN3CCC(NCc4cc5cccc(OC)c5o4)CC3)c2c1.O=C(O)C(=O)O,99%,81%,10%
O=C(N[C@@H](Cc1ccccc1)C(=O)NCCN1CCCCC1)c1ccc(O)c(-c2cccc(C(F)(F)F)c2)c1,92%,3%,0%
CCn1c(C2CCN(CCC3CCN(C(=O)/C=C/c4ccc(Cl)c(Cl)c4)CC3)CC2)nc2ccccc21,86%,0%,17%
CCOc1ccc2c(c1)C(C)(c1ccc3c(c1)C(C)CC(C)(C)N3)CC(C)(C)N2 (stereo not given),94%,3%,5%
COc1ccc(C2C(C(=O)Nc3cc(C)ccc3OC)c3ccccc3C(=O)N2C)cc1 (stereo not given),86%,3%,3%
Cl.Fc1cccc(COc2ccc(Nc3ncnc4ccc(-c5nnc(C(F)(F)F)o5)cc34)cc2Cl)c1,100%,77%,14%
O=C(Nc1ccc(Cl)cc1)c1ccc(CN2CCCN(Cc3ccccc3)CC2)cc1.O=C(O)C(F)(F)F,96%,2%,46%

Structure (SMILES),Inhibition [1],Inhibition [2],Inhibition [3]
COc1ccc(Cl)cc1NC(=O)C(C)N1CCN(S(=O)(=O)c2ccccc2F)CC1 (stereo not given),93%,66%,5%
O=C(Cc1c[nH]cn1)Nc1cccc(-c2ccc(-c3nc4cc(C(F)(F)F)ccc4[nH]3)s2)c1,100%,99%,5%
NC(=O)c1ccc(NCC(=O)Nc2cccc(-c3cccc(-c4nc5cc(F)ccc5[nH]4)c3)c2)cc1,97%,32%,15%
COc1ccc2ncc(F)c(CCN3C[C@H](CNCc4cc(C#N)c5c(c4)OCCO5)[C@H](O)C3)c2n1.Cl,100%,64%,7%
CCCCCOc1ccc(N2C(N)=NC(N)=NC2(C)C)cc1.Cl,97%,0%,24%
CCn1ncc2c(N3CCCC3=O)cc(C(=O)N[C@@H](Cc3ccccc3)[C@H](O)CNC(C)(C)c3cccc(OC)c3)cc21,98%,97%,6%
O=C(Nc1cccc(CN2CCCN(Cc3cccnc3)CC2)c1)c1cc2ccccc2s1.O=C(O)C(F)(F)F,92%,28%,15%
COc1ccc2nccc([C@@H](O)CN3CCC(NCc4nc5cc(F)ccc5o4)CC3)c2c1.O=C(O)C(=O)O,100%,12%,14%
Cc1ccc(NC(=O)c2cnc(N3CCN(c4ccncc4)CC3)c(Cl)c2)cc1.O=C(O)C(F)(F)F,94%,24%,25%
N=C1NC(c2ccccc2)(c2ccccc2)C(=O)N1CC=Cc1ccccc1.O=C(O)C(F)(F)F,98%,70%,23%
COC(=O)Cn1c(C2CCN(CC3CCN(C(=O)/C=C/c4ccc(Cl)c(Cl)c4)CC3)CC2)nc2ccccc21,86%,2%,19%
O=C(NCc1ccc(C(F)(F)F)cc1)c1cccc(-c2nnc(-c3cccc(-c4cncnc4)c3)o2)c1,96%,79%,13%
COc1ccc2c(c1)Sc1ccccc1C(N1CCN(CCO)CC1)C2.Cl (stereo not given),95%,4%,11%
CC(CN(C)C)C(=O)Nc1cccc(-c2cccc(-c3nc4cc(F)ccc4[nH]3)c2)c1 (stereo not given),100%,94%,29%
CC(C)Oc1ccc(N2CCN(CCCCNC(=O)c3ccc(NC(=O)c4ccc(Cl)cc4)cc3)CC2)c(OC(C)C)c1,100%,85%,31%
Fc1ccc(-c2oc(C3CCN(CCc4ccc(-c5noc(=S)[nH]5)cc4)CC3)nc2COCC(F)(F)F)cc1,97%,95%,5%
O=C(O)C(F)(F)F.O=S(=O)(NCCN1CCCC1)c1ccc(-c2ccc(CNC3Cc4ccccc4C3)cc2)cc1,99%,91%,61%
COc1ccc(C(=O)NCc2ccccc2-c2ccc(C(C)(C)C)cc2)cc1O,99%,97%,10%
COc1ccc2nccc(N3CCC(CCNCc4ccc5c(n4)NC(=O)CO5)CC3)c2n1.Cl,100%,72%,19%
Cc1cc(N[C@@H](Cc2ccccc2)C(=O)NC2CCCC2)nc(NCCc2cccs2)n1.O=C(O)C(F)(F)F,99%,14%,0%

Structure (SMILES),Inhibition [1],Inhibition [2],Inhibition [3]
CN1CCC(NCc2ccc(-c3cnc(NCc4ccccc4)nc3)cc2)CC1.O=C(O)C(F)(F)F,91%,64%,23%
Cc1cccc2[nH]c(-c3cc(-c4cccc(Cl)c4)cnc3N)nc12.O=C(O)C(F)(F)F,100%,99%,32%
CC(C)(C)c1cc(CN2CCN(Cc3ccccc3)CC2)cc(C(C)(C)C)c1O,97%,0%,9%
Cn1cncc1C(=O)Nc1cccc(-c2cccc(-c3nc4cc(F)ccc4[nH]3)c2)c1,100%,45%,16%
Cl.N=c1n(Cc2ccccc2)c2ccccc2n1CC(O)c1ccc(Cl)c(Cl)c1 (stereo not given),95%,98%,40%
CC1=C(C(=O)Nc2ccc(Cl)cc2)C(c2ccncc2)n2nc(C(F)(F)F)nc2N1 (stereo not given),87%,49%,25%
Cc1cc(NC(=O)NCCN2CCC(NC(=O)c3ccc(C(F)(F)F)cc3)CC2)c2ccccc2n1.O=C(O)C(F)(F)F,98%,75%,3%
O=C(CC1NC(=O)c2ccccc21)Nc1ccc(-c2ccc(-c3nc4cc(C(F)(F)F)ccc4[nH]3)cc2)cc1 (stereo not given),87%,70%,39%
O=C(Nc1cccc(-c2nc3ccccc3[nH]2)c1)c1ccc(-c2cccc([N+](=O)[O-])c2)o1,93%,28%,22%
Cc1cc(C(F)(F)F)n2nc(C3CCN(Cc4cc(C)c(O)c(C)c4)C3)cc2n1.O=C(O)CC(O)(CC(=O)O)C(=O)O (stereo not given),98%,99%,34%
O=C(Nc1cccc(OCCN2CCCC2)c1)Nc1ccc(Cl)c(Cl)c1.O=C(O)C(F)(F)F,98%,22%,3%
CC(CN1CCN(C)CC1)C(=O)Nc1cccc(-c2cccc(-c3nc4ccccc4[nH]3)c2)c1 (stereo not given),88%,19%,23%
Cc1cccc2nc(-c3cccc(-c4cccc(NC(=O)Nc5ccc(Cl)cc5)c4)c3)[nH]c12,100%,94%,23%
COc1ccc(-c2nc(NC(=O)CS(=O)(=O)c3ccccc3)sc2C)cc1,99%,82%,7%
CCn1c(-c2nonc2N)nc2c(-c3cccc(NC(=O)NC45CC6CC(CC(C6)C4)C5)c3)ncc(OCCCN)c21.O=C(O)C(F)(F)F,94%,63%,100%
O=C(Nc1cccc(C(F)(F)F)c1)c1cccc2nc(C(F)(F)F)[nH]c12,100%,98%,81%
O=C(/C=C/c1ccc(Cl)c(Cl)c1)NCCCCCN1CCC(c2c[nH]c3cc(O)ccc23)CC1,100%,2%,32%
CCCCc1cc(NCC)nc(Nc2cccc(OC)c2)n1,97%,69%,9%
CC(C)(CNC(=O)[C@@H]1CCCN(Cc2ccc(Cl)cc2)C1)c1nc(-c2ccc(Cl)c(O)c2)c(-c2ccncc2)[nH]1.Cl,97%,37%,66%
CC(C)(C)N1CCC(N(Cc2ccc(-c3ccc(C(F)(F)F)cc3)cc2)C(=O)Cn2c(CCc3cccc(F)c3F)nc(=O)c3cccnc32)CC1.O=C(O)C(O)C(O)C(=O)O,100%,53%,94%
